Results reported in PubChem BioAssay AID1159580 (chemical genetic matrix, 2015).
“And” between values parts separate entries of the source, which are not always exact repeats. Equal entries are not always repeated. About 2,000 (36%) of roughly 5,500 compounds were called active. About 18% were inconclusive and are not listed. Rule as the data show it: active = normalized growth mostly below about 0.91 (no sharp cut-off); inconclusive = no clear call, values can overlap the other calls; inactive = mostly above about 0.92. This is one part of the list.

Test: chemical genetic growth profiling, strain panel (AID 1159580);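 also: tested at 20 µM; growth read once vehicle control cultures reached saturation at 30 °C; 1 = growth at the plate median or of vehicle wells; lower values mean less growth of the strain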
Details: S. cerevisiae deletion strains, growth OD

Measured: normalized growth

OCC(O)CN1CCN(c2ccccc2)CC1 (stereo unspecified)
inactive: locus YAL013W, strain DEP1, stronger effect = lower value 0.995 | locus YAL021C, strain ccr4, stronger effect = lower value 0.923 | locus YAL026C, strain drs2, stronger effect = lower value 0.982 | locus YAL030W, strain snc1, stronger effect = lower value 0.996 | locus YBL061C, strain skt5, stronger effect = lower value 0.989 | locus YBR009C, strain hhf1, stronger effect = lower value 1 | locus YBR021W, strain FUR4, stronger effect = lower value 0.972 | locus YBR023C, strain chs3, stronger effect = lower value 0.997 | locus YBR171W, strain sec66, stronger effect = lower value 0.968 | locus YBR229C, strain ROT2, stronger effect = lower value 0.984 | locus YBR231C, strain swc5, stronger effect = lower value 0.999 | locus YBR279W, strain paf1, stronger effect = lower value 0.974 | locus YCL011C, strain gbp2, stronger effect = lower value 0.977 | locus YCL016C, strain dcc1, stronger effect = lower value 0.988 | locus YCL029C, strain bik1, stronger effect = lower value 0.978 | locus YCL061C, strain MRC1, stronger effect = lower value 0.973 | locus YCL069W, strain vba3, stronger effect = lower value 0.989 | locus YCR088W, strain abp1, stronger effect = lower value 0.98 | locus YDL005C, strain med2, stronger effect = lower value 0.963 | locus YDL035C, strain GPR1, stronger effect = lower value 1.02 | locus YDL040C, strain nat1, stronger effect = lower value 0.979 | locus YDL074C, strain BRE1, stronger effect = lower value 0.984 | locus YDL101C, strain DUN1, stronger effect = lower value 0.984 | locus YDL134C, strain PPH21, stronger effect = lower value 0.991 | locus YDL185W, strain tfp1, stronger effect = lower value 0.99 | locus YDL192W, strain arf1, stronger effect = lower value 0.995 | locus YDR001C, strain nth1, stronger effect = lower value 0.98 | locus YDR069C, strain doa4, stronger effect = lower value 0.982 | locus YDR101C, strain arx1, stronger effect = lower value 0.965 | locus YDR137W, strain rgp1, stronger effect = lower value 0.95 | locus YDR150W, strain NUM1, stronger effect = lower value 1 | locus YDR159W, strain sac3, stronger effect = lower value 1.01 | locus YDR162C, strain NBP2, stronger effect = lower value 1.01 | locus YDR195W, strain ref2 0.967 | locus YDR297W, strain sur2, stronger effect = lower value 0.982 | locus YDR318W, strain mcm21, stronger effect = lower value 0.989 | locus YDR334W, strain swr1, stronger effect = lower value 0.945 | locus YDR335W, strain msn5, stronger effect = lower value 0.978 | locus YDR388W, stronger effect = lower value 0.991 | locus YDR392W, strain spt3, stronger effect = lower value 0.931 | locus YDR502C, strain sam2, stronger effect = lower value 0.995 | locus YEL003W, strain gim4, stronger effect = lower value 0.938 | locus YEL037C, strain rad23, stronger effect = lower value 0.986 | locus YEL061C, strain CIN8 (second series), stronger effect = lower value 0.985 | locus YEL061C, strain CIN8, stronger effect = lower value 1 | locus YER015W, strain faa2, stronger effect = lower value 1 | locus YER016W, strain bim1, stronger effect = lower value 0.991 | locus YER110C, stronger effect = lower value 0.988 | locus YER111C, strain swi4, stronger effect = lower value 0.983 | locus YER155C, strain BEM2 (second series), stronger effect = lower value 1 | locus YER155C, strain BEM2, stronger effect = lower value 0.977 | locus YER167W, strain BCK2, stronger effect = lower value 1.01 | locus YGL078C, strain dbp3, stronger effect = lower value 0.991 | locus YGL086W, strain mad1, stronger effect = lower value 0.998 | locus YGL167C, strain pmr1, stronger effect = lower value 0.998 | locus YGL173C, strain kem1, stronger effect = lower value 0.978 | locus YGL227W, strain vid30, stronger effect = lower value 0.985 | locus YGL240W, strain doc1, stronger effect = lower value 1.01 | locus YGL248W, strain PDE1, stronger effect = lower value 0.975 | locus YGL253W, strain hxk2, stronger effect = lower value 0.993 | locus YGR078C, strain PAC10, stronger effect = lower value 0.99 | locus YGR135W, strain pre9, stronger effect = lower value 0.98 | locus YGR229C, strain SMI1, stronger effect = lower value 1.01 | locus YGR252W, strain gcn5, stronger effect = lower value 1.08 | locus YHR013C, strain ard1, stronger effect = lower value 0.953 | locus YHR027C, strain rpn1, stronger effect = lower value 0.984 | locus YHR030C, strain SLT2, stronger effect = lower value 0.991 and 0.969 | locus YHR079C, strain IRE1 (second series), stronger effect = lower value 0.991 | locus YHR079C, strain IRE1, stronger effect = lower value 0.965 | locus YHR094C, strain hxt1, stronger effect = lower value 0.992 | locus YHR129C, strain ARP1, stronger effect = lower value 0.985 | locus YHR142W, strain chs7, stronger effect = lower value 0.932 | locus YHR200W, strain rpn10, stronger effect = lower value 0.993 | locus YIL066C, strain RNR3, stronger effect = lower value 1 | locus YIL073C, strain SPO22, stronger effect = lower value 1.03 | locus YIL125W, strain kgd1, stronger effect = lower value 1 | locus YIR030C, strain dcg1, stronger effect = lower value 0.988 | locus YJL092W, strain hpr5, stronger effect = lower value 0.965 | locus YJL095W, strain BCK1 (second series), stronger effect = lower value 0.989 | locus YJL095W, strain BCK1, stronger effect = lower value 0.981 and 0.975 | locus YJL115W, strain asf1, stronger effect = lower value 0.965 | locus YJL129C, strain trk1, stronger effect = lower value 0.957 | locus YJL134W, strain LCB3, stronger effect = lower value 0.988 | locus YJL154C, strain vps35, stronger effect = lower value 0.983 | locus YJL164C, strain tpk1, stronger effect = lower value 0.966 | locus YJL166W, strain qcr8, stronger effect = lower value 1 | locus YJL168C, strain set2, stronger effect = lower value 0.983 | locus YJL187C, strain SWE1 (second series), stronger effect = lower value 0.988 | locus YJL187C, strain SWE1, stronger effect = lower value 0.981 | locus YJR043C, strain POL32, stronger effect = lower value 0.977 | locus YJR066W, strain TOR1, stronger effect = lower value 0.908
